# Results as given in PubChem BioAssay (NCATS).
# “And” between values parts separate entries of the source, which are not always exact repeats. Identical values can stand only once.
# Experiment: qHTS profiling for inhibitors of Plasmodium falciparum (DD2) proliferation (AID 743323)
# Settings: lower = more inhibition; at 28.7 µM (top of the series)
# Text: Plasmodium falciparum is a virulent malarial parasite that kills 1-2 million people worldwide each year. Transmitted by mosquitoes, the sporozoite form of the parasite enters the blood stream to infect hepatocytes, where they become merozoites that infect red blood cells (erythrocytes). Within erythrocytes, merozoites begin a […] cycle of growth and division, after which the parasite is released to infect new red blood cells. Gametocytes, which form within erythrocytes as well, circulate in the bloodstream and are ingested by the mosquito, thereby completing the life cycle. To profile malarial isolates for differential chemical responses and to identify inhibitors of malarial growth, an assay that measures P. falciparum growth and replication within erythrocytes was employed. This assay uses a DNA binding fluorescent dye (SYBR Green) to detect parasite DNA following cell lysis. Because mature erythrocytes lack DNA, only Plasmodium-derived DNA is detected.
# The SYBR Green viability assay was adapted from a method described previously (Plouffe et al., 2008). For screening 3 ul culture medium was dispensed into 1536 well black clear bottom plates (Aurora Biotechnologies) using a Multidrop Combi (Thermo Fisher Scientific Inc.), 23 nL compounds in DMSO were added by a pin tool (Kalypsys), and 5 ul of erythrocytes infected with P. falciparum (0.3% parasitemia, 2.5% hematocrit final concentration) were added. The plates were incubated at 37 C in a humidified incubator in 5% CO2 for 72 h, and 2 ul lysis buffer (20 mM Tris HCl, 10 mM EDTA, 0.16% saponin, […]% triton X, 10X SYBR Green I supplied as 10,000X […] by Invitrogen) was added to each well. The plates were mixed for 25 sec with gentle shaking and incubated overnight at room temperature in the dark. The following morning, fluorescence intensity at 485(14) nm excitation and 535(25) nm emission wavelengths was measured on an EnVision (Perkin Elmer) plate reader. Plate reads were normalized relative to the control inhibitor (0.29 uM artemisinin) and vehicle (DMSO) wells present on each plate and then corrected by an algorithm using vehicle-only control plates at the beginning and end of the compound plate stack.
row,SMILES,"activity, percent of control"
1,O=c1cc(CN2CCOCC2)occ1OCCCCCSc1ccnc2cc(C(F)(F)F)ccc12,26.8%
2,COc1ncc(-c2ccc3nccc(-c4ccnnc4)c3c2)cc1NS(=O)(=O)c1ccc(F)cc1F,-0.177%
3,CCc1ccc(OCc2ccccc2C(=O)Nc2ccc3nc(C)cc(N)c3c2)cc1,0.0556%
4,O=C(Nc1ccccc1-c1cn2c(CN3CCNCC3)csc2n1)c1cnc2ccccc2n1,-0.76% and -0.434%
5,Cc1nc(N)sc1-c1ccnc(Nc2ccc(N3CCOCC3)cc2)n1,7.68%
6,N#Cc1ccc(NC(=O)Nc2ccccc2Br)c2n[nH]nc12,69.6%
7,CCOC(CN1C(=O)[C@](CC(=O)Nc2ccc(C)cc2)(NC(=O)Nc2ccc(C)cc2)c2ccccc21)OCC,23.7%
8,Clc1ccc(-c2nc3sccn3c2C=NOCc2ccc(Cl)c(Cl)c2)cc1,101%
9,CC(C)(C)COc1ccc(-n2cc(C(=O)O)cn2)cc1C#N,88.8%
10,O=C(N[C@@H](c1ccccc1)[C@@H]1CCCCN1)c1cccc(C(F)(F)F)c1Cl,16.6%
11,CC(=O)N(C)C1(c2ccccc2)CCN(CCC[C@]2(c3ccc(Cl)c(Cl)c3)CCCN(C(=O)c3ccccc3)C2)CC1,-0.455%
12,CC(C)[C@H](CO)Nc1nc(Nc2ccc(C(=O)O)c(Cl)c2)c2ncn(C(C)C)c2n1,35.2%
13,CC(=O)Nc1ccc([C@H](C)C(=O)Nc2ncc(C(C)C)s2)cc1,101%
14,COc1cc2ncnc(-n3nc(-c4ccccn4)nc3N)c2cc1OC,96.4%
15,CN1CCN(CCOc2cc(OC3CCOCC3)c3c(Nc4c(Cl)ccc5c4OCO5)ncnc3c2)CC1,1.7%
16,CC(C)C(=O)Nc1ncc(-c2cc(C(F)F)nn2-c2c(Cl)cccc2Cl)s1,-0.314%
17,CN(C)C1CCN(C(=O)c2ccc(NC(=O)Nc3nc(N4CCOCC4)nc(N4CCOCC4)n3)cc2)CC1,2%
18,OC[C@H]1O[C@@H](n2cnc3c2NC=NC[C@@H]3O)C[C@H]1O,106%
19,C[C@@H]1CCN(C(=O)CC#N)C[C@H]1N(C)c1ncnc2[nH]ccc12,90.1%
20,COc1ccc(C2CC(c3ccccc3)=NN2c2ccc(S(N)(=O)=O)cc2)cc1 (stereo not given),40.1%

row,SMILES,"activity, percent of control"
1,COc1cccc2c1CCCC2CCCN1CCN(C2CCCCC2)CC1 (stereo not given),3.08%
2,CC(C)(C(=O)NCC(F)(F)C(F)(F)F)C(=O)N[C@@H]1C(=O)Nc2ccccc2-c2ccccc21,4.91%
3,CC[C@H]1OC(=O)[C@H](C)[C@@H](O[C@H]2C[C@@](C)(OC)[C@@H](O)[C@H](C)O2)[C@H](C)[C@@H](O[C@@H]2O[C@H](C)C[C@H](N(C)C)[C@@H]2O)[C@](C)(O)C[C@@H](C)CN(C)[C@H](C)[C@@H](O)[C@]1(C)O,19.2%
4,O=C(O)CCC1CCC(c2cc(F)ccc2F)(S(=O)(=O)c2ccc(Cl)cc2)CC1 (stereo not given),74.5%
5,Cc1ccc(F)c(NC(=O)Nc2ccc(-c3cccc4[nH]nc(N)c34)cc2)c1,67.8%
6,CCOc1ccc(Nc2nc(-c3c(C)nc4ccccn34)cs2)cc1,5.76%
7,CO[C@@H](C(=O)N1Cc2[nH]nc(NC(=O)c3ccc(N4CCN(C)CC4)cc3)c2C1)c1ccccc1,24.6%
8,O=C(Nc1cc(Cl)cc2c1[nH]c1cnccc12)c1cccnc1,7.04%
9,COc1cc(Nc2ncc(F)c(Nc3ccc4c(n3)NC(=O)C(C)(C)O4)n2)cc(OC)c1OC,89.1%
10,O=c1cc(N2CCOCC2)oc2c(-c3cccc4c3sc3ccccc34)cccc12,10.6%
11,CC(C)(C)c1cc(C(=O)O)c(NC(=O)Nc2ccc3[nH]ncc3c2)s1,95.5%
12,CO[C@H]1C[C@@H]2CC[C@@H](C)[C@@](O)(O2)C(=O)C(=O)N2CCCC[C@@H]2C(=O)O[C@H]([C@H](C)C[C@@H]2CC[C@H](OCCO)[C@H](OC)C2)CC(=O)[C@H](C)C=C(C)[C@@H](O)[C@@H](OC)C(=O)[C@H](C)C[C@H](C)C=CC=CC=C1C,-0.639%
13,CC(C)(C)C(=O)Oc1ccc2c(c1)nc(NC(=O)c1cccc([N+](=O)[O-])c1)n2CCCO,82%
14,NC(CO)(CO)CCc1ccc(Sc2cccc(OCc3ccccc3)c2)cc1Cl,1.55%
15,COc1cc2nc(-c3ccc(N4CCN(C)CC4)cc3)nc(NCCN3CCOCC3)c2cc1OC,-0.313%
16,CC1=C(/C=C/C(C)=C/C=C/C(C)=C/C(=O)Nc2ccc(O)cc2)C(C)(C)CCC1,22.9%
17,c1ccc2c(-c3cnn4cc(-c5ccc(N6CCNCC6)cc5)cnc34)ccnc2c1,-0.291%
18,O=C(O)c1ccc(-c2cc3cccnc3c(-c3ccc4nonc4c3)n2)cc1,92.9%
19,CN(C)Cc1ccc(-c2nc3cccc4c3n2CCNC4=O)cc1,90%
20,O=C1C(Cl)=C(NCCN2CCOCC2)C(=O)c2ncccc21,17.3%
